Measurements: PubChem BioAssay (Tox21)
Results filed as inconclusive are left out. Entries that show only a call come without a potency. Calls of active or inactive are those of the source. Calls follow the shape of the full dose curve.

Assay: qHTS assay for small molecule disruptors of the mitochondrial membrane potential - cell viability (AID 720634);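 also: human HepG2 liver cancer cells; nearly all actives have a fitted effect of over 20% in size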
Conditions: HepG2 viability, ATP luminescence (CellTiter-Glo), 1 h; series mostly up to 83.2 µM
Description: U.S. Tox21 Program National Center for Advancing Translational Sciences [NCATS] NIH Chemical Genomics Center [NCGC] U.S. Environmental Protection Agency [EPA] National Institutes of Environmental Health Sciences [NIEHS] National Toxicology Program [NTP] U.S. Food and Drug Administration [FDA] Tox21 Assay Overview: Mitochondrial membrane potential (MMP), one of the parameters for mitochondrial function, is generated by mitochondrial electron transport chain that creates an electrochemical gradient by a series of redox reactions. This gradient drives the synthesis of ATP, a crucial molecule for various cellular processes. Measuring MMP in living cells is commonly used to assess the effect of chemicals on mitochondrial function; decreases in MMP can be detected using lipophilic cationic fluorescent dyes. […] The dye accumulates in the mitochondria of healthy cells as aggregates, with red fluorescence. The mitochondrial potential decreases and the dye could not accumulate in the mitochondria and remains in the cytoplasm in monomers, with green fluorescence. In addition to the mitochondrial potential assay, these cells were also used to test the cytotoxicity by determining the cell viability in the culture based on the quantitation of ATP present. The cytotoxicity was measured in the same assay well of MMP assay.
Tox21 Assay Protocol Summary: 2,000 HepG2 cells in 5 uL/well were dispensed into black, clear-bottom 1536-well plates using a Multidrop Combi (Thermo Scientific) dispenser. The assay plates were incubated for an overnight at 37 C to allow cells to attach to the wells, followed by the transfer of 23 nL compound or DMSO vehicle by a pin tool (Kalypsys). The plates were incubated for 1 hr at 37 C and 5% CO2, followed by the addition of 5 uL of 2X m-MPI dye into each well using Flying Reagent Dispenser (Aurora Discovery) and then CellTiter-Glo reagent was added at 4 uL/well and incubated 30 min at room temperature. Then luminescence intensity was quantified on a ViewLux CCD-based plate reader.

Compound	Potency
CCCCC(CC)(CO)CO	inactive
CCCCCc1ccc(N)cc1	inactive
CCCCCOC(=O)COc1cc(N2C(=O)C3=C(CCCC3)C2=O)c(F)cc1Cl	inactive
CN(C)CC[C@@H](c1ccc(Br)cc1)c1ccccn1	inactive
Cc1cccc(C(C)(C)C)c1O	inactive
CCCC[C@H]1CN(CC2CCOCC2)C(=O)OC12CCN(C1(C)CCN(C(=O)c3c(C)ncnc3C)CC1)CC2	inactive
CCCCc1cc2ccccc2c(OCCN(C)C)n1	inactive
OCCC1CCCCN1 (stereo not given)	inactive
CCCC(C)C	inactive
O=C(O)c1cccc(N(Cc2cccnc2)c2ccc(OC(F)F)c(OC(F)F)c2)c1	inactive
O=C(Cl)c1c(Cl)cccc1Cl	inactive
CC(=O)/C(C)=C/C1C(C)=CCCC1(C)C (stereo not given)	inactive
O=C1[C@H](CC[C@H](O)c2ccc(F)cc2)[C@@H](c2ccc(O)cc2)N1c1ccc(F)cc1	inactive
C[Si](C)O[Si](C)(C)O[Si](C)(C)O[Si](C)C	inactive
CCCC(=O)OCC	inactive
CCC(=O)OC(C)(C)C1CC=C(C)CC1 (stereo not given)	inactive
CN(C(=O)CCCOc1ccc2[nH]c(=O)ccc2c1)C1CCCCC1	inactive
CC1CCc2cc(F)cc3c(=O)c(C(=O)O)cn1c23 (stereo not given)	inactive
CC(=O)Nc1ccc(/C=N/NC(N)=S)cc1	inactive
Cc1cc(C)c(S(=O)(=O)O)cc1N=Nc1cc(S(=O)(=O)O)c2ccccc2c1O	inactive

Compound	Potency
CCN(CC)CCOC(=O)C1(c2ccccc2)CCCC1	inactive
O=C1c2cccc(O)c2C(=O)c2c(O)cc(CO)cc21	inactive
CC(C)(C)C1CCCCC1O (stereo not given)	inactive
Nc1nc(N)c(-c2ccccc2)s1	inactive
Cc1ccccc1N=Nc1ccc(N=Nc2c(O)ccc3ccccc23)c(C)c1	inactive
N=C(N=C(N)N)N1CCOCC1	inactive
Oc1ccc(C(O)CNCCCCCCNCC(O)c2ccc(O)c(O)c2)cc1O (stereo not given)	inactive
Cc1ccc(C(N)=O)cc1N	inactive
CCCCCC/C=C/C=O	inactive
CC(C)(C)c1cc(O)c(C(C)(C)C)cc1O	inactive
O=C(c1ccccc1)c1ccc2n1CCC2C(=O)O (stereo not given)	inactive
COCCO	inactive
C=CC(=O)OCC(C)OCC(C)OCC(C)OC(=O)C=C (stereo not given)	inactive
CC(C)NCC(O)c1cc(O)cc(O)c1 (stereo not given)	inactive
CN1CCC(=C2c3ccccc3C=Cc3ccccc32)CC1	inactive
CC(=O)OCCc1ccccc1	inactive
CCCc1ccccc1	inactive
CCCCCCCCCCCCC(=O)O	inactive
Oc1ccc(Sc2ccc(O)cc2)cc1	inactive
c1ccc(OCc2ccc(CCCN3CCOCC3)cc2)cc1	inactive
